Results from ChEMBL document CHEMBL4513216, “Probing the Open Global Health Chemical Diversity Library for Multistage-Active Starting Points for Next-Generation Antimalarials” (ACS Infect Dis, 2020).
Hit rate of the full screen: of about 69,000 compounds, about 8,600 (12%) showed an effect of 50% or more. What follows is part of a selection rich in strong results, with near analogues and random picks from the rest.

System: Plasmodium berghei
Test: Screen against P. berghei liver stage (PbLuc), transformed with Luciferase, at 10uM
Assay type: functional, HepG2
Details: tested at 10 uM

Row | Compound | INHIBITION [%]
1 | Cc1nccc(C(=O)N2CCCC(c3cc(C(F)(F)F)[nH]n3)C2)n1 (configuration not stated) | 40
2 | OCC1(CCOc2ccccc2)CCN(c2ccc(Cl)cn2)CC1 | 32.2
3 | CC(C)c1nc(C2CCCN2Cc2ccno2)no1 (configuration not stated) | 17
4 | COCCNC(=O)[C@@H]1CC[C@@H]2[C@@H](CCN2c2ncc(F)cn2)O1 | 0.734
5 | CCN1CC2(CNCCN(C(=O)Nc3ccccc3)C2)CC1=O (configuration not stated) | -80
6 | Cn1ccc(C(=O)NC2CCC23CCN(C(=O)c2ccncc2)CC3)c1 (configuration not stated) | 13.5
7 | CC(O)CCN(C)C(=O)Nc1ccc(Br)cc1 (configuration not stated) | -12.1
8 | Cc1cc(NC2CCc3ncnn3C2)n2ncnc2n1 (configuration not stated) | 57.7
9 | COc1ccc([C@@H]2CN(Cc3ccncc3)C[C@H]2N(C)C)cc1 | 33
10 | CC(C)CCN1CCC2(CC1)NCc1ccccc1NC2=O | 25.9
11 | O=C(NCCN1CCCCCC1=O)Nc1cccnc1-n1cccn1 | -15.4
12 | Cc1nc2c(c(NCCc3nc(C)c(Cl)s3)n1)CCNCC2 | 18.5
13 | Cc1occc1C(=O)N1C[C@@H]2CCCO[C@@H]2[C@H](NC(=O)CC2CC2)C1 | 62.9
14 | COC(=O)CN(C(=O)c1cccc(F)c1Cl)c1cccc(C)n1 | 29.8
15 | O=C(c1ccoc1)N1CC[C@@H]2[C@H]1CCC(=O)N2c1ccccc1 | 43.2
16 | CCc1cnc(CN(C(C)=O)C2CCN(CC(=O)N3CCCC3)C2)o1 (configuration not stated) | 30.6
17 | O=C(OCc1cc(=O)n2cc(Br)ccc2n1)c1ccc2c(c1)OCO2 | 19.8
18 | CC(C)NC(=O)CC(C)NCc1cc(Cl)ccc1F (configuration not stated) | 27.6
19 | CCOCC1CN(CCOCc2ccccc2)Cc2c1cnn2C (configuration not stated) | -14.3
20 | c1cc2occc2c(N2CCCC(c3nncn3C3CC3)C2)n1 (configuration not stated) | 57.5
21 | CC(C)c1nccn1C1CCCN(C(=O)c2cc(C3CC3)on2)C1 (configuration not stated) | 48.4
22 | Fc1ccc(CN2CCO[C@H]3[C@H](Oc4ccccn4)CC[C@@H]32)cc1 | 61.5
23 | Clc1cccc(-n2cnnn2)c1N1CCOCC1 | 1.86

Row | Compound | INHIBITION [%]
24 | CC(Cn1cccn1)NCc1csc(COc2ccccc2)n1 (configuration not stated) | -2.53
25 | COc1cccc(-c2n[nH]cc2CNC2CCN(C3CC3)CC2)c1 | 3.46
26 | Cc1nc(NC(=O)N(C)Cc2ccoc2)nn1C | -10.9
27 | O=C(c1c(F)cccc1F)N1CCOCC1 | 30.45
28 | COC(=O)CC(NC(=O)c1ccc(OC)cc1OC)c1cccs1 (configuration not stated) | 7.08
29 | CNc1cc(C2CN(C(=O)c3ccccc3)CCO2)nc(C)n1 (configuration not stated) | 23.9
30 | CC(C)(C)C(=O)NCCn1ccc(-c2ccccn2)n1 | -43.7
31 | O=C(NCCNc1cnccn1)N1CCCC(N2CCCC2)C1 (configuration not stated) | 37.4
32 | Cc1cnc(N2CC[C@H]3[C@@H]2CCC(=O)N3c2cccnc2)nc1 | 37.1
33 | CCN(Cc1nccn1C)C1CCN(c2ccccc2)C1=O (configuration not stated) | 42.6
34 | O=C([C@@H]1CCO[C@@H]2CCN(Cc3ccc(F)cc3)C[C@H]21)N1CCCCO1 | 30.3
35 | O=C(NC1CC(F)(F)C1)[C@]12COC[C@H]1CN(Cc1ccsc1)C2 | 35.8
36 | CC(C1CCN(Cc2c(Cl)cncc2Cl)CC1)N1CCOCC1 (configuration not stated) | 52.5
37 | Cc1nc(C)c(C(=O)N2CCc3nnc(C4CCCN4C)n3CC2)s1 (configuration not stated) | -14.6
38 | Cn1ccc(C(=O)NCC2(O)CCN(c3cnccn3)C2)n1 (configuration not stated) | 16.95
39 | Cc1ccoc1C(=O)NC1CCN(Cc2csc3c(F)cccc23)CC1 | 87.4
40 | O=C(NCC(O)(c1ccco1)C1CC1)c1c(F)cccc1Cl (configuration not stated) | 46.7
41 | CC(C)c1csc(C2CCCN(C(=O)c3ccc(=O)n(C)n3)C2)n1 (configuration not stated) | -7.48
42 | CN1CCN(CCCNCc2cc(O)c3cc(F)ccc3n2)CC1 | 65.6
43 | Cc1nccc(NCc2cncc3c2CCN(CC2CCOC2)C3)n1 (configuration not stated) | 91.9
44 | O=C(NCCN1CCOCC1)N(CCCO)C1CCCc2ccccc21 (configuration not stated) | 18.3
45 | CCC(O)CN1CCN(C(=O)c2sccc2C(C)C)CC1 (configuration not stated) | 23.4
46 | CN(C)C[C@H]1OC[C@@H]2CCN(C(=O)c3cccn3C)C[C@@H]21 | 4.2

Row | Compound | INHIBITION [%]
47 | O=C(COc1ccc(F)cc1)N1CCO[C@H]2[C@@H](OCC3CC3)CC[C@@H]21 | 59.3
48 | O=C(C1CCCC1)N1CC2(CCCN(C3COC3)C2)Cc2ccccc21 (configuration not stated) | -0.621
49 | Cc1cccn2c(=O)cc(OC(=O)c3ccc(OC(C)C)cc3)nc12 | -5.59
50 | CC(=O)N1CCN(Cc2ccco2)CC2(CC(=O)N(C)C2)C1 (configuration not stated) | 19.8
51 | Cc1nc(CNC(=O)NCC2(C)CCCc3ccccc32)no1 (configuration not stated) | -21.9
52 | CCc1cnc(N2CCc3cc(C(=O)NC)c(N(C)C)nc3CC2)nc1 | 81
53 | COCC1CN(Cc2cnn(C)c2)Cc2nn(C)cc21 (configuration not stated) | 25.2
54 | Oc1ccc(Cl)cc1CNCc1ccccc1C(F)(F)F | 16.6
55 | Cc1cccc(C(=O)NC(C)CN2CCCC2=O)n1 (configuration not stated) | 4
56 | Cc1cc(N2CCC(O)(CN(C)C)C2)c2cc3c(cc2n1)OCO3 (configuration not stated) | -7.02
57 | COc1ccc(OC)c(C2CC(=O)Nc3nc(N4CCOCC4)sc32)c1 (configuration not stated) | 7.66
58 | CCc1cn[nH]c1C1CCN(c2cc(C)c3ccc(OC)cc3n2)CC1 | 71.1
59 | Cc1cc(C(=O)N(C)Cc2ccoc2)c(NC(=O)C(C)(C)C)s1 | -28.9
60 | COCCNC(=O)Cn1c(-c2ccc(F)cc2)nc(C)c(CCO)c1=O | -20.7
61 | CC(=O)N(C)Cc1ccccc1NC(=O)c1ccccc1C | -19.55
62 | CC(C)c1nccn1-c1cncc(C2CCCN(C3CCCCC3)C2)n1 (configuration not stated) | 44.1
63 | Cc1cc(C)n(CC2CCCN2C(=O)c2c[nH]c(=O)c(Cl)c2)n1 (configuration not stated) | 21
64 | O=C(CCN1C[C@@H]2CC[C@H]1CN(c1ncccn1)C2)NCc1ccco1 | 6.67
65 | Cc1cnn(CC2CN(Cc3nc4ccccc4s3)CCO2)c1 (configuration not stated) | 74.4
66 | O=C(c1ccccc1)N1C[C@@H]2CCCO[C@@H]2[C@H](N2CCOCC2)C1 | 49.7
67 | O=C(Nc1ccc(CCN2CCC(O)CC2)cc1)C1CCCOC1 (configuration not stated) | 20.06
